Screening results: PubChem, National Center for Advancing Translational Sciences (NCATS)
In the library only some 1.4% were active in any assay of this set; here they are far more common.
TSHR antag = antagonists of human thyroid stimulating hormone receptor. 0.2% of 330,000 active. activity change, negative = inhibition, % at 11.5 µM. TSHR-expressing cells, TSH-stimulated cAMP HTRF, 2 h; stronger effect = lower value. P16473;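 active means activity change below a set negative limit, meaning inhibition stronger than a set level, cut at about -70% in these data; inconclusive means activity change between two set negative limits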
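Inhibition of cAMP made by TSHR-expressing cells under TSH stimulation (4nM final, EC80; 2 h, 37 deg C) is quantified with a one-step lysis HTRF kit, anti-cAMP cryptate versus cAMP-d2.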
GLS inh = glutaminase GLS (human) inhibition | GLS enzymatic activity, qHTS titration | 0.21% of 410,000 active | Potency, µM (doses to about 45.5 µM), usual class: inhibitors | AID 624170
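Enzyme dispensed in phosphate buffer (45 mM, pH 8.2, 0.02% Tween-20), compounds pinned in, then 1 mM L-glutamine solution and the glutamate oxidase–HRP–Amplex Red mix added; fluorescence read immediately and again after 30 min at room temperature.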
p53 reactivation = mutant p53 re-activation in reporter cells; H1299 p53-A138V BP100-luciferase reporter, luminescence, 24 h; Potency, µM (highest dose often 92.2 µM), hits mostly activators; 0.063% of 320,000 active; further: nearly all actives have a fitted effect of over 45% in size
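p53-null H1299 cells stably carrying temperature-sensitive p53-A138V and a BP100-luciferase reporter were pinned with compounds (4-point, 1:5 series) and held 24 hrs at 37 deg C. Luminescence was read 10 min after detection reagent.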
TCR act = T cell receptor activation | 330,000 tested, under 10 active | AID 504894 | primary human leukocytes, anti-CD3, IL-2 HTRF, 48 h | Potency, µM (top dose mostly 9.22 µM), hits mostly activators
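Primary human leukocytes incubated 48 hr with anti-CD3 beads plus compound, without co-stimulation. Secreted IL-2 measured by HTRF (europium cryptate/d2 anti-IL-2 pair, 320 nm excitation, 665 nm emission).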
N370S GC = inhibitors or activators of N370S glucocerebrosidase for Gaucher disease; N370S GC spleen homogenate, 4MU-glucoside fluorescence; P04062; Potency, µM (doses to about 59.4 µM), usual class: inhibitors; 0.092% of 330,000 active
BRCA1 expr up = activators of BRCA1 expression | MCF7-BRCA1-FFLuc reporter, luminescence, 48 h; response scale: scaled: vehicle 0%, 10 µM genistein 100% | Potency, µM (series often up to 46.1 µM), hits mostly activators | 1.1% of 380,000 active; further: nearly all actives have a fitted effect of over 80% in size
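MCF7-BRCA1-FFLuc cells, 2000/well in phenol-red-free MEM, attached 2 h then treated 48 h at 37 C. Luciferase luminescence read 15 min after reagent; normalized to genistein maximum activation (10microM) and DMSO, concentration-response fitted.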
Numbers stand for hits; n = inactive; u = inconclusive; x = not tested or not shown; [ ] = another dose, or the depositor's remark. Unless noted, the call rests on the fitted dose curve; in most records, active means well fitted curve in the direction sought with a large enough effect; inconclusive means small, poorly fitted or top-dose-only effect, or another doubt; inactive means no such curve, though single readings can be large; an effect the other way counts as inactive or inconclusive.

SMILES	TSHR antag	GLS inh	p53 reactivation	TCR act	N370S GC	BRCA1 expr up
COc1ccccc1C(=O)NCCC(=O)NC1CCCCC1C (stereo not drawn)	n	n	n	n	n	n
CCOC(=O)c1cnc2ccc(OC)cc2c1Nc1ccc(N2CCN(C)CC2)cc1	n	12.6µM	n	n	n	n
O=C(N/N=C/c1ccccn1)NC12CC3CC(CC(C3)C1)C2	n	n	n	n	u	4µM
Cc1cc(Cl)ccc1NNC(=O)c1cccs1	n	u	n	n	n	n
COc1cc(/C=N/n2cnnc2)ccc1OCc1ccc(C)cc1	n	n	n	n	n	10µM
O=C(Nc1cccc(Cl)c1)Nc1nc(-c2ccccc2)cs1	n	n	n	n	n	n
COc1cc(/C=N/N=C2/NC(=O)C(CC(=O)O)S2)ccc1OCc1cccc(Cl)c1 (stereo not drawn)	n	n	n	n	n	11.2µM
COC(=O)N1C2=C(c3ccccc3[C@@H]1CC(=O)Nc1ccc3cc4ccccc4cc3c1)[C@@H]1C(=O)N(c3ccccc3)C(=O)[C@@H]1[C@H](C)C2	x	x	x	x	n[12.8 µM]	x
CC(=O)C1=C(O)C(=O)N(c2ccc(O)cc2)C1c1cccc(F)c1 (stereo not drawn)	-80	n	n	n	n	n
CC=Cc1cc(OC)c2c(c1)C(C)C(c1ccc(O)c(OC)c1)O2 (stereo not drawn)	x	8.9µM	x	n	x	n
C1=C(CCNc2ncnc3nc[nH]c23)CCCC1	n	n	u	n	n	6.31µM
CCN(Cc1nc(-c2ccc(OC)c(OC)c2)no1)S(=O)(=O)c1ccc(OC)cc1	x	n	x	x	x	x
COc1cccc(-c2coc3cc4oc(=O)c(CCC(=O)O)c(C)c4cc23)c1	n	12.6µM	n	n	n	n
CC(=O)C1=C(O)C(=O)N(c2ccc(Br)cc2)C1c1cccc(F)c1 (stereo not drawn)	n	n	x	x	n	n
Clc1ccc(OCc2noc(-c3ccsc3)n2)c(Cl)c1	n	n	u	n	n	3.5µM
COc1ccc(-c2coc3cc(O[C@@H]4O[C@H](CO)[C@@H](O)[C@H](O)[C@H]4O)ccc3c2=O)cc1	n	n	u	n	x	2.82µM
CCOc1ccc(N(CC(=O)NCc2ccc(OC)cc2)C(=O)CCC(=O)Nc2nccs2)cc1	n	n	n	n	n	n
CC(C)(C)c1ccc(C(=O)NC(=S)N2CCOCC2)cc1	n	n	n	n	n	10µM
CCOC(=O)C1CCN(Cc2ccc(OCc3ccccc3)cc2)CC1	n	n	n	n	n	n
C=C1C=C(C(F)F)n2ncc(C(=O)NCc3ccc(F)cc3)c2N1	x	x	x	x	x	n
CCC(=O)c1ccc(OCc2ccc(C(=O)OC)cc2)c(OC)c1	n	n	n	n	n	n
O=C(NCc1ccccn1)Nc1cccc(Cl)c1	n	n	u	n	n	12.6µM
O=C(Nc1ccccc1Br)c1cnn2c1NC(=C1CC1)C=C2C(F)F	x	x	x	x	x	n
CNCCN(C)c1nc(-c2cccs2)nc2ccccc12	x	x	x	x	x	n
CC(=O)Nc1ccc(C(=O)NCCc2ccccc2)cc1	n	n	u	n	n	13µM
SMILES	TSHR antag	GLS inh	p53 reactivation	TCR act	N370S GC	BRCA1 expr up
CNc1ccc(C=O)cc1Cl	x	x	x	x	x	n
COc1ccc(OCc2cc(C(=O)N[C@H]3CCCCNC3=O)no2)c(Cl)c1	n	n	n	n	n	n
O=C(COc1ccc2ccccc2c1)Nc1ccc(O)c(-c2nc3ccccc3o2)c1	x	x	x	x	x	n
c1ccc(-c2ccc3ccccc3n2)cc1	x	n	x	n	x	11µM
Cc1nn(CC(=O)c2ccccc2Cl)c(C)c1[N+](=O)[O-]	n	n	n	n	n	10µM
c1ccc(NC2=Nc3ccccc3CS2)cc1	n	n	u	n	n	3.5µM
COc1ccccc1C1=NC(c2ccc(C)cc2)N=C1C (stereo not drawn)	n	n	n	n	n	10µM
CC1=C(C(=O)O)N2C(=O)C(NC(=O)C(N)c3ccc(O)cc3)C2SC1 (stereo not drawn)	x	x	x	x	n	x
COCc1cc(O)c(O)c(O)c1-c1c(COC)cc(O)c(O)c1O	x	x	x	x	n	n
O=C1C[C@H]2[C@H](CO)[C@@H](OC(=O)c3ccc(-c4ccccc4)cc3)C[C@H]2O1	n	n	n	n	n	12.6µM
CC1CCCN(C(=O)CSc2nc3ccccc3o2)C1 (stereo not drawn)	n	n	u	x	n	8.9µM
O=C(c1cc(COc2ccc(F)cc2F)on1)N1CC2C[C@@H]3CC1C[C@H](C2)C3	n	n	u	n	u	n
O=C(COc1cccnc1[N+](=O)[O-])Nc1cccc(Br)c1	n	n	n	n	x	11.2µM
CCCCOC(=O)Nc1ccc(N2CCCCC2)cc1	n	n	n	n	n	u
